The subject of one test is ES2. Kind of test: cell viability relative to DMSO control (MTS) (fraction of DMSO control); higher = more viable cells / less growth inhibition. As to conditions: 10 µM; 48 h. In short, it runs like this: (§1)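 A 367-compound […] library was tested at a final concentration of 10 µM on TOV-21G and ES2 clear cell carcinoma cells (5000 cells per well, 96-well plates, pre-grown 24 h), with control wells receiving vehicle only. Following 48 h of exposure, CellTiter 96 AQueous One Solution was used as the manufacturer directs. This MTS assay gives cell viability as a fraction of the vehicle control.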

Another test relates to TOV-21G. The test is described as above. As to conditions: 10 µM; 48 h. Summed up:
as §1

Where a name gives a salt, the structure may show the parent alone. ± gives the standard deviation of the averaged measurements.

This is an account of results in the supplement of paper PMC12669797.

Consider `Cc1nc2c(O)cccc2c(=O)[nH]1`, for which the cell viability in the test on ES2 worked out at 1.04; in the test on TOV-21G, 0.856.
The like results for `CNC(=N)NCCC[C@H](N)C(=O)O` were, in that order, 0.909 and 0.974.
As for `CCCCN1C(=O)C2Cc3c([nH]c4ccccc34)C(c3cccc(O)c3)N2C1=O` (stereo not drawn), the cell viability in the test on ES2 stood at 0.368; in the test with TOV-21G it was 0.46.
For `OC[C@H]1NC[C@H](O)[C@@H](O)[C@@H]1O` [Deoxynojirimycin], the cell viability was 1.02 in the test on ES2 and 1.19 in the test with TOV-21G.
As for `COc1cc2c(NC3CCN(C(C)C)CC3)nc(C3CCCCC3)nc2cc1OCCCN1CCCC1`, the cell viability was 0.337 in the test with ES2 and 0.486 in the test on TOV-21G.
For the molecule `COc1cc2c(cc1OC)-c1[nH]nc(Nc3cccc(F)c3)c1C2` [PDGF receptor tyrosine kinase inhibitor IV], the cell viability is 0.288 in the test on ES2 and 0.297 in the test with TOV-21G.
As to `CC#C[C@]1(O)CC[C@H]2[C@@H]3CCC4=CC(=O)CCC4=C3[C@@H](c3ccc(N(C)C)cc3)C[C@@]21C` [Mifepristone], the cell viability came to 1.04 with ES2 and 0.846 in the test on TOV-21G.
The like results for `CCCOc1ccccc1-c1nc2[nH]nnc2c(=O)[nH]1` [Zaprinast] were, in that order, 0.909 and 1.03.
The like results for `Cc1nc(Nc2ncc(C(=O)Nc3c(C)cccc3Cl)s2)cc(N2CCN(CCO)CC2)n1` [dasatinib] were, in that order, 0.608 and 0.815.
The like results for `CCC(=C/[C@H](C)C/C=C/C(C)=C/[C@@H](C)C(=O)[C@@H](C)[C@H](O)[C@@H](C)C/C(C)=C/C(=O)O)/C=C/[C@@H]1OC(=O)C=C[C@@H]1C` [Leptomycin B*] were, in that order, 0.406 and 0.39.
Consider `COc1ccc(COc2ccc(Cc3cnc(N)nc3N)cc2OC)cc1` [cFMS Receptor Tyrosine Kinase Inhibitor], for which the cell viability in the test on ES2 was determined as 0.942; with TOV-21G it was 1.01.
The like results for `CN(C)c1ccccc1CN1CCCN(Cc2ccccc2N(C)C)C1c1ccncc1` were, in that order, 0.853 and 0.229.
In the same order, the values of `O=C(c1cc(Cc2n[nH]c(=O)c3ccccc23)ccc1F)N1CCN(C(=O)C2CC2)CC1` [Olaparib] are 0.77 and 0.888.
In the same order, the values of `CO[C@H]1C[C@@H]2CC[C@@H](C)[C@@](O)(O2)C(=O)C(=O)N2CCCC[C@H]2C(=O)O[C@H]([C@H](C)C[C@@H]2CC[C@@H](O)[C@H](OC)C2)CC(=O)[C@H](C)/C=C(\C)[C@@H](O)[C@@H](OC)C(=O)[C@H](C)C[C@H](C)/C=C/C=C/C=C/1C` [Rapamycin] are 0.854 and 0.576.
`CNC(=O)[C@H](Cc1c[nH]c2ccccc12)NC(=O)[C@@H](CC(=O)NO)CC(C)C`: the figures for the cell viability in the test with ES2 and with TOV-21G were 1.02 and 0.959, respectively.
The like results for `Cc1cc(N)c2ccccc2[n+]1CCCCCCCCCC[n+]1c(C)cc(N)c2ccccc21` [Dequalinium] were, in that order, 0.383 and 0.42.
In the same order, the values of `Cc1cn(-c2cc(NC(=O)c3ccc(C)c(Nc4nccc(-c5cccnc5)n4)c3)cc(C(F)(F)F)c2)cn1` [nilotinib] are 0.751 and 0.709.
For `Cc1nc2sccn2c(=O)c1CCN1CCC(=C(c2ccccc2)c2ccc(F)cc2)CC1`, the cell viability was 0.963 in the test on ES2 and 1.04 in the test on TOV-21G.
On to `OCCn1cc(-c2cnc3nnn(Cc4ccc5ncccc5c4)c3n2)cn1`, for which the cell viability in the test with ES2 came to 1.05; with TOV-21G, 1.18.
The like results for `C[C@H](NC(=O)/C(C#N)=C/c1cccc(Br)n1)c1ccccc1` were, in that order, 0.347 and 0.392.
In the same order, the values of `COc1cc(Nc2ncc3c(n2)-c2ccc(Cl)cc2C(c2c(F)cccc2OC)=NC3)ccc1C(=O)O` are 0.769 and 0.619.
`C[C@@H](Oc1cc(-c2cnn(C3CCNCC3)c2)cnc1N)c1c(Cl)ccc(F)c1Cl` [crizotinib]: the cell viability worked out at 0.34 in the test on ES2 and 0.333 with TOV-21G.
The like results for `C=CCc1cccc(/C=N/NC(=O)CN2CCN(Cc3ccccc3)CC2)c1O` were, in that order, 0.787 and 0.821.
In the case of `c1ccc2c(-c3cnn4cc(-c5ccc(N6CCNCC6)cc5)cnc34)ccnc2c1`, the cell viability with ES2 amounted to 0.267; with TOV-21G, 0.344.
For the molecule `COc1ccc([C@@H]2Sc3ccccc3N(CCN(C)C)C(=O)[C@@H]2OC(C)=O)cc1` [Diltiazem], the cell viability in the test on ES2 was 0.858; in the test with TOV-21G it was 1.04.
For `Cc1c2oc3c(C)ccc(C(=O)N[C@@H]4C(=O)N[C@H](C(C)C)C(=O)N5CCC[C@H]5C(=O)N(C)CC(=O)N(C)[C@@H](C(C)C)C(=O)O[C@@H]4C)c3nc-2c(C(=O)N[C@@H]2C(=O)N[C@H](C(C)C)C(=O)N3CCC[C@H]3C(=O)N(C)CC(=O)N(C)[C@@H](C(C)C)C(=O)O[C@@H]2C)c(N)c1=O` [Actinomycin D], the cell viability is 0.584 in the test with ES2 and 0.456 in the test with TOV-21G.
The like results for `Cc1ccc(-c2cn3c4c(sc3n2)CCCC4)cc1` [Pifithrin-a (cyclic)] were, in that order, 1.03 and 1.11.
The like results for `Cc1ccc(Nc2nccc(N(C)c3ccc4c(C)n(C)nc4c3)n2)cc1S(N)(=O)=O` [pazopanib] were, in that order, 0.96 and 0.864.
As for `CC(C)C(=O)Nc1ccc([N+](=O)[O-])c(C(F)(F)F)c1` [Flutamide], the cell viability in the test on ES2 was found to be 0.917; in the test with TOV-21G it was 1.09.
Regarding `CCCS(=O)(=O)Nc1ccc(F)c(C(=O)c2c[nH]c3ncc(-c4ccc(Cl)cc4)cc23)c1F` [Vemurafenib], the results for the cell viability in the test on ES2 and in the test with TOV-21G were 0.651 and 0.881, respectively.
The like results for `COc1cc2ncnc(Nc3ccc(F)c(Cl)c3)c2cc1OCCCN1CCOCC1` [gefitinib] were, in that order, 0.825 and 0.889.
Take `C/C=C/C=C\C=C/C(O)C(C)C(CCC(C)C1OC(=O)C=CC1C)OP(=O)(O)O` (stereo not drawn) [Cytostatin]: the cell viability with ES2 is 0.34; with TOV-21G it was 0.344.
The like results for `CCCCC[C@H](CC(=O)NO)C(=O)N[C@H](C(=O)N1CCC[C@H]1CO)C(C)C` [Actinonin] were, in that order, 1 and 0.848.
Take `CC(=O)N[C@@H](CS)C(=O)O` [N-Acetyl-L-cysteine]: the cell viability in the test with ES2 came to 1.04; in the test on TOV-21G it was 0.965.
In the same order, the values of `NCC(=O)Nc1ccc(-n2nc(C(F)(F)F)cc2-c2ccc3c(ccc4ccccc43)c2)cc1` are 1.04 and 1.21.
With `Cn1cnc2c(NCc3ccccc3)nc(NCCO)nc21` [Olomoucine], the cell viability worked out at 1.25 ± 0.25 in the test on ES2 and 1.27 ± 0.17 in the test with TOV-21G.
The like results for `Cc1cccc(-c2nn3c(c2-c2ccnc4ccc(C(N)=O)cc24)CCC3)n1` were, in that order, 0.988 and 1.02.
The like results for `CC(=O)N[C@@H](CSC(=O)[C@]1([C@@H](O)C(C)C)NC(=O)[C@H](C)[C@@H]1O)C(=O)O` [Lactacystin] were, in that order, 0.637 and 0.482.
In the same order, the values of `C[C@@H]1C[C@H]2[C@@H]3CCC4=CC(=O)C=C[C@]4(C)[C@@]3(F)[C@@H](O)C[C@]2(C)[C@@]1(O)C(=O)CO` [Dexamethasone] are 1.01 and 1.29.
Take `COc1cc(/C=C(\C#N)C(N)=O)cc(CSc2nc3ccccc3s2)c1O`: the cell viability with ES2 was 0.978 ± 0.072; in the test with TOV-21G, 1.067 ± 0.0093.
As to `CN(C)CC[C@H](CSc1ccccc1)Nc1ccc(S(=O)(=O)NC(=O)c2ccc(N3CCN(Cc4ccccc4-c4ccc(Cl)cc4)CC3)cc2)cc1[N+](=O)[O-]`, the cell viability with ES2 was 0.713; with TOV-21G, 0.358.
In the same order, the values of `Cc1[nH]c(/C=C2\C(=O)Nc3ccc(S(=O)(=O)N(C)c4cccc(Cl)c4)cc32)c(C)c1C(=O)N1CCN(C)CC1` are 0.402 and 0.639.
The like results for `O=C(CCCCCCC(=O)Nc1ccccc1)NO` [vorinostat] were, in that order, 0.38 and 0.388.
As to `O=Cc1ccc(N2CCOCC2)cc1O`, the results for the cell viability in the test on ES2 and with TOV-21G were 1.07 and 0.993, respectively.
In the case of `CCN(CC)CCNC(=O)c1c(C)[nH]c(/C=C2\C(=O)Nc3ccc(F)cc32)c1C` [sunitinib malate], the cell viability amounted to 0.439 in the test with ES2 and 0.555 in the test on TOV-21G.
In the same order, the values of `COc1cccc2c1C(=O)c1c(O)c3c(c(O)c1C2=O)C[C@@](O)(C(=O)CO)C[C@@H]3O[C@H]1C[C@H](N)[C@H](O)[C@H](C)O1` [Doxorubicin, HCl] are 0.312 and 0.403.
In the same order, the values of `CCn1cc(C(=O)O)c(=O)c2ccc(C)nc21` [Nalidixic acid] are 0.981 and 1.12.
In the same order, the values of `Oc1ccc(-c2nc(-c3ccc(F)cc3)c(-c3ccncc3)[nH]2)cc1` are 0.468 and 0.806.
Regarding `CCCCCCCC(=O)OCCOC(=O)CCCCCCC` [Dioctanoylglycol], the cell viability is 1.3 in the test with ES2 and 0.996 with TOV-21G.
